Assay outcomes from PubChem BioAssay.
Sm TGR inh: qHTS Assay for the Inhibitors of Schistosoma Mansoni Peroxiredoxins. actives 3% (n = 360,000). purified TGR, DTNB reduction, TNB absorbance 405 nm. Potency, µM (doses to about 114 µM), without a hit: at the highest dose activity change, negative = inhibition, most hits filed as inhibitors. Schistosoma mansoni thioredoxin glutathione reductase (TGR), Q962Y6. AID 485364, 2010; also: nearly all actives have a fitted effect of over 60% in size
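Kinetic colorimetric format: TGR-catalysed, NADPH-driven DTNB reduction monitored via TNB absorbance. Enzyme dispensed at 20 nM; compound exposure 15 min at room temperature before reaction start.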
AmpC detergent: qHTS Inhibitors of AmpC Beta-Lactamase (assay with detergent) | actives 0.041% (n = 370,000) | AmpC hydrolysis of nitrocefin, absorbance 480 nm, 0.01% Triton | Potency, µM (highest dose often 114 µM), for the others: top-dose activity change, negative = inhibition, actives largely listed as inhibitors | P00811 | AID 485294, 2010;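 also: 0% = no-compound wells and -100% = no-enzyme wells; nearly all actives have a fitted effect of over 25% in size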
Target sequence (P00811 whole entry, looked up): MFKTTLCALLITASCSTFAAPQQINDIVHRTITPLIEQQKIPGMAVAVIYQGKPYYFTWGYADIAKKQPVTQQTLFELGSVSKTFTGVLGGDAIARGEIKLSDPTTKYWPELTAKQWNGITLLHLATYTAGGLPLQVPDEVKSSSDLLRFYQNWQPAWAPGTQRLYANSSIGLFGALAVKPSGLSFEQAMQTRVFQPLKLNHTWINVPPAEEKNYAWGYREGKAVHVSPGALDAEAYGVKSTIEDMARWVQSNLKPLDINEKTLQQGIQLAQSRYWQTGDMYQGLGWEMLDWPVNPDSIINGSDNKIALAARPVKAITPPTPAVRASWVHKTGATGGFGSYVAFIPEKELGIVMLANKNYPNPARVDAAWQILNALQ
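20 mM phosphate pH 7.0 + 0.01% (detergent screen) or 0.0001% Triton X-100; 5.3 nM AmpC reagent; cpd preinc 15 min RT; nitrocefin (800 uM stock) to start; A480 q20 s × 4 min; Activity was normalised to no-enzyme and no-compound control wells.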
AmpC inh no detg: qHTS Inhibitors of AmpC Beta-Lactamase (assay without detergent) | actives 0.52% (n = 330,000) | AmpC nitrocefin hydrolysis, absorbance 480 nm, 0.0001% Triton | P00811 | Potency, µM (top dose mostly 57.1 µM), inactives show at the top dose activity change, negative = inhibition, most hits filed as inhibitors | AID 485341, 2010;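 also: plate controls were no compound for no effect and no enzyme for full effect; nearly all actives have a fitted effect of over 20% in size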
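20 mM phosphate pH 7.0 + 0.01% (detergent screen) or 0.0001% Triton X-100; 5.3 nM AmpC reagent; cpd preinc 15 min RT; nitrocefin (800 uM stock) to start; A480 q20 s × 4 min; Activity was normalised to no-enzyme and no-compound control wells.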
FBPA Giardia inh: qHTS Assay for Inhibitors of Fructose-1,6-bisphosphate Aldolase from Giardia Lamblia. A8B2U2. purified Giardia FBPA. Potency, µM (series often up to 59.6 µM), inactives show at the top dose activity, negative = inhibition, most hits filed as inhibitors. actives 0.71% (n = 290,000). AID 2451, 2010; also: nearly all actives have a fitted effect of over 55% in size
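Giardia FBPA (40 nM reagent) was preincubated 10 min at RT with compound (up to 57.5 uM final), then substrate plus GAPDH/TPI/NAD/arsenate coupling system with diaphorase/resazurin was added; resorufin fluorescence (525/598 nm) was read after 20 min.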
Active calls of the source: *; ? = inconclusive; / = not tested or not shown; ! = not active in a repeat; [ ] = another dose, or the depositor's remark. A selection: hits, their analogues and other compounds. The true share with any hit is near 3.6%. Calls follow the shape of the dose curve; as a rule, active = well fitted curve in the direction sought with a large enough effect; inconclusive = small, poorly fitted or top-dose-only effect, or another doubt; inactive = no such curve, though single readings can be large; an effect the other way counts as inactive or inconclusive. Unless noted, % is scaled to controls: 0 for no effect and ±100 for the full control effect; potency is read from the fitted curve at half-maximal effect.

SMILES	Sm TGR inh	AmpC detergent	AmpC inh no detg	FBPA Giardia inh
O=C(CSc1nnc(NC(=O)c2ccc(F)cc2F)s1)NC1CCCC1	53%	-7%	-13%	-10%
O=C1CSC(=S)N1/N=C/c1ccc2c(c1)OCCO2	7.1µM*	-15%	-28%	-7%
COc1ccc(S(=O)(=O)N2CCCN(CC(=O)C(C)(C)C)CC2)cc1	10µM*	-5%	17%	0%
C=CCOc1c(Cl)cc(CNc2ccc(N(C)C)cc2)cc1OC	18µM*	8%	-5%	4.5µM*
COc1ccc2c(Sc3ccc(C)cc3)c(C(=O)NCCc3ccccc3)[nH]c2c1	-4%	25%	/	/
CSc1cccc(NC(=S)NCCCN2CCN(c3ccc(F)cc3)CC2)c1	-20%	2%	6%	1%
Cc1ccc(S(=O)(=O)NCC(=O)N(CC(=O)NCc2ccco2)Cc2cccs2)cc1	-36%	-8%	-15%	0%
CCN(CC)S(=O)(=O)c1cc(C)ccc1NC(=S)Nc1cccnc1	22µM*	-11%	-44%	-16%
O=C1CSC(c2ccc3c(c2)OCO3)N1c1ccc(Oc2ccccc2)cc1 (stereo unspecified)	32µM*	-14%	-29%	-1%
CS(=O)(=O)N1N=C(c2ccco2)CC1c1ccco1 (stereo unspecified)	20µM*	?	-13%	-2%
CN(C(=O)c1cccc(C(F)(F)F)c1)C1CCCc2ccccc21 (stereo unspecified)	-1%	?	54%	3%
O=S(=O)(c1ccccc1)c1nc(-c2cccc(Cl)c2)oc1N1CCOCC1	32µM*!	1%	-15%	/
Cc1cccc(NCc2ccccc2O)n1	-1%	-1%	-30%	5%
CCC1CCCCN1CC(=O)c1c(C)[nH]c2ccc(OC)cc12 (stereo unspecified)	?	2%	-12%	-24%
O=C(NCc1ccco1)[C@@H]1CCCN1C(=O)c1cccs1	40µM*	-2%	-12%	0%
COc1cc(C(C(=O)NCC2CCCO2)N(C(=O)Cn2nnc3ccccc32)c2ccc(C(C)=O)cc2)ccc1O (stereo unspecified)	?	1%	2%	-3%
COc1ccc2[nH]c(C)c(C(=O)CN(C)C)c2c1	40µM*	-13%	2%	-1%[12.9 µM]
CCC(C)(C)n1nnnc1C(c1ccc(OC)c(OC)c1)N1CCN(c2ccccc2)CC1 (stereo unspecified)	50µM*	-9%	96%	1%
CC(=O)c1ccc(NC(=O)Nc2ccc(S(=O)(=O)N3CCCC3)cc2)cc1	-15%	-6%	14µM*	/
O=C(c1ccccc1Cl)N(C(=O)c1ccccc1Cl)c1nccc(-c2cccs2)n1	1%	3%	-21%	7.9µM*
CC(=O)C1=C(C)OC(N)=C(C#N)C1c1cccc2ccccc12 (stereo unspecified)	11µM*	-4%	-24%	20µM*
Cc1ccccc1-c1nc(CS(=O)(=O)CC(=O)N2CCCCC2)c(C)o1	22µM*	3%	79%	0%
O=C1CC(N2CCOCC2)C(=O)N1c1ccc2c(c1)OCO2 (stereo unspecified)	50µM*	1%	-14%	8%
NS(=O)(=O)c1ccc(CCNC(=O)c2cc(-c3ccco3)nc3ccccc23)cc1	8.9µM*	-2%	-33%	/
COc1ccc2nc(N3CCCC3)c(C#N)cc2c1	-1%	?	-8%	-7%
SMILES	Sm TGR inh	AmpC detergent	AmpC inh no detg	FBPA Giardia inh
CC[N+](CC)(CCNC(=O)C(=O)NCC[N+](CC)(CC)Cc1ccccc1Cl)Cc1ccccc1Cl	/	/	/	6%
O=C(Cn1cc(C(=O)COc2ccccc2)c2ccccc21)NCc1ccco1	40µM*	?	-20%	-2%
CN1CCC(NC(=O)c2cccs2)CC1	-1%	2%	8.9µM*	-1%
CSCCC(N=C(NS(=O)(=O)c1ccccc1)c1ccccc1)C(=O)O (stereo unspecified)	1%	4%	0%	-1%
Cc1cc(=O)oc2ccc(OCC(=O)N3CCC(C)CC3)cc12	18µM*	?	1%	4%
NC(CO)C(=O)NNCc1ccc(O)c(O)c1O (stereo unspecified)	0.32µM*	?	-27%	7.9µM*
COc1ccc(S(=O)(=O)NCc2ccco2)cc1N(C)S(=O)(=O)c1ccccc1	-16%	-3%	-18%	-6%
Cc1cc(=O)[nH]c(N/N=C/c2ccccn2)n1	-2%	-7%	-3%	?
CCOC(=O)CSc1nc2ccccc2n2cnnc12	50µM*	3%	-10%	?
Cc1ccc(O)c(NC(=S)NC(=O)/C=C/c2ccco2)c1	/	0%	-50%	-9%
CNC(=O)c1nnsc1S(=O)c1ccc(Cl)cc1 (stereo unspecified)	0.32µM*	?	-41%	-17%
Cc1ccc(/C=C/c2onc(C)c2S(=O)(=O)N2CCC(C(=O)NCc3ccc(Cl)cc3)CC2)cc1	0%	22%	/	/
Cc1cc(Br)c(NC(=O)CCl)c(Br)c1	32µM*	-3%	-4%	-5%
C/C(CCc1oc2ccccc2c1-c1ccc(C)o1)=N/O	20µM*	-9%	-1%	4%
CCOc1ccc(N2C(=O)S/C(=C\c3ccc(O)c(OCC)c3)C2=O)cc1	4%	5%	-21%	-5%
Cc1ccc(-c2[nH]c3ccccc3c2C(C[N+](=O)[O-])c2ccco2)cc1 (stereo unspecified)	79µM*	2%	-26%	-12%
OC(C#Cc1ccccn1)c1cccs1 (stereo unspecified)	1.4µM*	7%	0%	?
CC1=CC(=O)C2=C(C)C[C@@H]3OC(=O)[C@@H](C)[C@H]3C=C12	/	/	/	-3%
O=S(=O)(Nc1nc2n(n1)C(c1ccccc1)C=C(c1ccc(Cl)cc1)N2)c1ccccc1 (stereo unspecified)	45µM*	25%	/	/
Cc1ccc(NC(=O)CSc2nnc(-c3ccco3)c(-c3ccco3)n2)cc1	?	-16%	-41%	?
CCOC(=O)c1ccoc1CSCc1ccc(C(=O)OC)o1	28µM*	2%	-14%	-2%
Cc1cc(NC(=S)Nc2ccccc2)ccc1Br	-27%	?	-46%	/
CC(/C=N/NC(=O)c1cccnc1)=C\c1ccco1	50µM*	?	-11%	?
COc1cccc(C(=O)NCC2(c3ccc(OC)c(OC)c3)CCCC2)c1	-30%	-1%	26%	-1%
CC(C)CNc1ncnc2c1sc1nc(N3CCOCC3)c3c(c12)CC(C)(C)OC3	-20%	-1%	-28%	5%
C=C(CO)CC1CC(O)[C@]2(C)OC3CC4OC5C[C@]6(C)O[C@]7(C)CCC8OC9C[C@]%10(C)OC%11C(C)=CC(=O)OC%11CC%10OC9C[C@@H](C)C8OC7CC6O[C@]5(C)C/C=C\C4OC3CC2O1 (stereo partly specified)	4%	1%	152%	-6%
Cn1nnnc1SCCNCc1ccc(OCc2ccccc2Cl)cc1	-14%	-5%	/	/
O=C1NC(=O)C2(COC(c3cccnc3)OC2)S1 (stereo unspecified)	-2%	-4%	-24%	-24%
